In PubChem BioAssay (NCATS):
“And” between values parts separate entries of the source, which are not always exact repeats. Identical values can stand only once. Results filed as inconclusive are left out. For some assays here: Entries with a potency or affinity are not part of this list. The source made the active and inactive calls. Unless noted, how the calls were made is not given here.

Experiments:
[1] = Ebola virus entry assay, green channel fluorescence
[2] = Ebola virus entry assay, reporter ratio channel; Channel type: primary
[3] = Ebola virus entry assay, blue channel (ratio component)
[4] = qHTS assay for small molecule antagonists of the retinoid-related orphan receptor gamma (ROR-gamma) signaling pathway - cell viability counter screen (AID 720652; active means well fitted curve in the direction sought with a large enough effect in the repeat runs; an effect the other way counts as inactive or inconclusive;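 further: CHO reporter cells with doxycycline-induced ROR-gamma expression; compound exposure lasted 16 hr before ATP read; on the % scale 0 is the no-effect control and ±100 the full control effect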); settings: RORgamma reporter cell line viability counter screen; series mostly up to 92.2 µM
Outline: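 CHO cells carrying TET-inducible ROR and RORE-luciferase reporter, plated 5 hr, then dosed with compound plus doxycycline. After 16 hr at 37 C, viability read as intracellular ATP by CellTiter-Glo luminescence.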

[5] = qHTS assay for small molecule agonists of the antioxidant response element (ARE) signaling pathway measured by Nrf2-dependant transcriptional activity - cell viability counter screen (AID 720653; active means well fitted curve in the direction sought with a large enough effect in the repeat runs; an effect the other way counts as inactive or inconclusive; further: on the % scale 0 is the no-effect control and ±100 the full control effect); settings: ARE-bla HepG2 viability, CellTiter-Glo ATP luminescence, 16 h; max response: active compounds read low
Outline: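 ARE-bla HepG2 cells treated with compounds for 16 h at 37C; this counter screen measures viability as intracellular ATP by CellTiter-Glo luminescence after 30 min at room temperature.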

[6] = qHTS Assay for Identifying Gametocytocidal Compounds (AID 743244; active means well fitted curve in the direction sought with a large enough effect; an effect the other way counts as inactive or inconclusive;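 further: on the % scale 0 is the no-effect control and ±100 the full control effect; actives lower the fluorescent signal which means gametocytes are killed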); settings: P. falciparum 3D7 stage III-V gametocytes, alamarBlue, 72 h; max response: active compounds read low
Outline: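 P. falciparum 3D7 stage III–V gametocytes (20,000 cells/well) were exposed to compounds for 72 h at 37 °C, 5% CO2. AlamarBlue was then added for 24 h; decreased resorufin fluorescence (Ex 525/Em 598 nm) indicated loss of viability.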

[7] = qHTS assay for cell viability of HEK293 cells (AID 743288; active means well fitted curve in the direction sought with a large enough effect; an effect the other way counts as inactive or inconclusive; further: on the % scale 0 is the no-effect control and ±100 the full control effect; nearly all actives have a fitted effect of over 50% in size); settings: ATP luminescence (CellTiter-Glo), 18 h; max response: active compounds read low
Outline: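 Total intracellular ATP, measured with a luciferase-coupled reagent, indicates the number of viable HEK293 cells. Exposure to test chemicals lasts 18 h at 37 C in 1,536-well format at 2,000 cells/well.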

[8] = qHTS assay for cell viability of the p53RE-bla HCT-116 cell line (AID 743292; active means well fitted curve in the direction sought with a large enough effect; an effect the other way counts as inactive or inconclusive; further: on the % scale 0 is the no-effect control and ±100 the full control effect; nearly all actives have a fitted effect of over 55% in size); settings: p53RE-bla HCT-116 viability, ATP luminescence, 16 h; series mostly up to 95 µM
Outline: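 CellSensor p53RE-bla HCT-116 cells (4,000/well) pre-incubated 5 h at 37 C, then exposed to compounds in DMSO for 16 h at 37 C. Viability read as ATP content by CellTiter-Glo luminescence after 30 min at room temperature.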

O=[N+]([O-])c1cccc(S(=O)(=O)NCCNS(=O)(=O)c2cccc([N+](=O)[O-])c2)c1
inactive: outcome [1] | outcome [2] | outcome [3]

c1ccc2[nH]ccc2c1
inactive: outcome [1] | outcome [2] | outcome [3]

Cn1c(NCCN(CCO)CCCc2ccc([N+](=O)[O-])cc2)cc(=O)n(C)c1=O
inactive: outcome [1] | outcome [2] | outcome [3]

C1CCC(NC2CCCCC2)CC1
inactive: Potency [4] | max response [5] 1.26% and -8.57% and 6.08% | max response [6] 18.7% | max response [7] 4.88% and 5.5% and 0.405% | Potency [8] | outcome [1] | outcome [2] | outcome [3]

CCCCCCCCCCC(CO)CCCCCCCC (stereo not given)
inactive: outcome [1] | outcome [2] | outcome [3]

C[C@H](CN1CCCC1)C(=O)c1ccc(C(F)(F)F)cc1
inactive: outcome [1] | outcome [2] | outcome [3]

Cc1c(C)c2c(c(C)c1OC(=O)c1cccnc1)CC[C@@](C)(CCC[C@H](C)CCC[C@H](C)CCCC(C)C)O2
inactive: outcome [1] | outcome [2] | outcome [3]

Cc1cc(O)ccc1Cl
inactive: Potency [4] | max response [5] 3.07% | max response [6] 25.2% | max response [7] -2.31% | Potency [8] | outcome [1] | outcome [2] | outcome [3]

O=C(O)COc1ccccc1
inactive: Potency [4] | max response [5] -7.55% | max response [6] -2.31% | max response [7] -7.91% | Potency [8] | outcome [1] | outcome [2] | outcome [3]

CCOC(=O)c1cccnc1
inactive: outcome [1] | outcome [2] | outcome [3]

CCOC(=O)c1c(C)n(C)c2ccc(O)cc12
inactive: outcome [1] | outcome [2] | outcome [3]

C#CC(C)(CC)OC(=O)c1ccccc1C(=O)O (stereo not given)
inactive: outcome [1] | outcome [2] | outcome [3]

CC(C[N+](C)(C)C)OC(N)=O (stereo not given)
inactive: outcome [1] | outcome [2] | outcome [3]

COc1ccc2cc(CCC(C)=O)ccc2c1
inactive: outcome [1] | outcome [2] | outcome [3]

CCC(=O)O[C@@H]1C=C2CCC3C(CCC4(C)C3CC[C@@H]4OC(=O)CC)C2CC1 (stereo not given in full)
inactive: outcome [1] | outcome [2] | outcome [3]

CCn1cc(C(=O)O)c(=O)c2cc3c(cc21)OCO3
inactive: outcome [1] | outcome [2] | outcome [3]

C[C@@H]1CN(c2c(F)c(N)c3c(=O)c(C(=O)O)cn(C4CC4)c3c2F)C[C@H](C)N1
inactive: outcome [1] | outcome [2] | outcome [3]

C[C@@H](N)C(=O)O
inactive: outcome [1] | outcome [2] | outcome [3]

O=C(O)c1ccccn1
inactive: outcome [1] | outcome [2] | outcome [3]

O=C(Nc1cccc(C2=NCCN2)c1)Nc1cccc(C2=NCCN2)c1
inactive: outcome [1] | outcome [2] | outcome [3]

CC(=O)N[C@@H](Cc1ccc(O)cc1)C(=O)O
inactive: outcome [1] | outcome [2] | outcome [3]

C[C@]12C[C@H](O)[C@H]3[C@@H](CCC4=CC(=O)CC[C@@]43C)[C@@H]1CC[C@@H]2C(=O)CO
inactive: outcome [1] | outcome [2] | outcome [3]

CCCOC(=O)c1ccc(O)cc1
inactive: outcome [1] | outcome [2] | outcome [3]

Nc1ccc(S(=O)(=O)Nc2ccccc2)cc1
inactive: outcome [1] | outcome [2] | outcome [3]

Oc1c(I)cc(I)c2cccnc12
inactive: outcome [1] | outcome [2] | outcome [3]

COc1c(N2CCNC(C)C2)c(F)cc2c(=O)c(C(=O)O)cn(C3CC3)c12 (stereo not given)
inactive: outcome [1] | outcome [2] | outcome [3]

O=C(Oc1ccccc1)c1cccc(C(=O)Oc2ccccc2)c1
inactive: outcome [1] | outcome [2] | outcome [3]

CCOCCOC(C)=O
inactive: Potency [4] | max response [5] 4.03% | max response [6] 4.31% | max response [7] -0.828% | Potency [8] | outcome [1] | outcome [2] | outcome [3]

CN1Cc2cc(C(=O)N3CCC(C4CCNCC4)CC3)ccc2N[C@@H](CC(=O)O)C1=O
inactive: outcome [1] | outcome [2] | outcome [3]

O=C(O)CNC(=O)CNC(=O)CNC(=O)CSC(=O)c1ccccc1
inactive: outcome [1] | outcome [2] | outcome [3]

CCN(CC)c1ccc(C(=C2C=CC(=[N+](CC)CC)C=C2)c2cc(S(=O)(=O)O)ccc2S(=O)(=O)[O-])cc1
inactive: outcome [1] | outcome [2] | outcome [3]

COc1cc(S(N)(=O)=O)cc(C(=O)O)c1OC
inactive: outcome [1] | outcome [2] | outcome [3]

O=[N+]([O-])c1c2ccccc2cc2ccccc12
inactive: Potency [4] | max response [5] -1.85% | max response [6] -7.57% | max response [7] -0.948% | Potency [8] | outcome [1] | outcome [2] | outcome [3]

COc1cc2c(cc1OC)C(=O)CC2
inactive: outcome [1] | outcome [2] | outcome [3]

CN(C(=O)C(Cl)Cl)c1ccc(OC(=O)c2ccco2)cc1
inactive: outcome [1] | outcome [2] | outcome [3]

Cc1cccc(C)c1NC(=O)c1ccc(N)cc1
inactive: outcome [1] | outcome [2] | outcome [3]

O=C(O)c1cc(Oc2ccc(C(F)(F)F)cc2Cl)ccc1[N+](=O)[O-]
inactive: max response [5] -5.54% | max response [6] -10.7% | max response [7] -14.8% | Potency [8] | outcome [1] | outcome [2] | outcome [3]
